For this test, the target named is AMP-activated protein kinase, AMPK (Homo sapiens) (UniProt P54646+O43741+P54619+Q9UGJ0+Q9Y478+Q13131+Q9UGI9). In words: AMP-dependent Kinase enzyme assay. An in vitro enzyme assay that detects ADP turnover that is directly proportional to AMPK activity. This uses naive AMPK that is activated during the assay with MK-8722. The test is classed as functional. Also noted: scale not given: direction of the effect not stated beside the values. To be noted: 30 µM.
For the compound `CN(C)c1nc(N)nc(CN2CCC(c3ccccc3)CC2)n1`, the Percent Effect is -6.86%.

As for `COCCN1CCN(Cc2coc(-c3ccccc3Cl)n2)CC1`, the Percent Effect is -1.56%.

Take `COCCN1C[C@@H](C(=O)O)[C@H](c2ccccc2C)C1`: the Percent Effect was -1.51%.

With `CCCn1cc(-c2cc(C(=O)N(C)C)c3ccc(C)cc3n2)cn1`, the Percent Effect stood at 11.6%.

Consider `Cc1nc(CN(C)S(=O)(=O)c2ccccc2Br)no1`, for which the Percent Effect is 6.12%.

In the case of `Cc1cc(C(=O)NCCN2CCC(C)CC2)nn1C(C)(C)C`, the Percent Effect amounted to 5.48%.

For `O=C(CC1CCCC1)NCCS(=O)(=O)N1CCN(c2ccccn2)CC1`, the Percent Effect was -2.11%.

As for `Cc1ccccc1-c1noc(-c2ccc(NCC3COCCO3)nc2)n1` (stereo not given), the Percent Effect is 6.52%.

For `O=C(CCn1ccnc1)N1CC[C@H](Oc2ccc(F)cc2)[C@@H](O)CC1`, the Percent Effect came to 20.9%.

With `NC1CCc2nc(-c3cccnc3)nc(Nc3ccc(F)cc3)c2C1` (stereo not given), the Percent Effect worked out at 27.2%.

On to `CCC(c1ccc(F)cc1F)S(=O)(=O)CCO` (stereo not given), for which the Percent Effect is -2.09%.

Take `N#Cc1ccc(Cl)cc1NCC1CCOC1` (stereo not given): the Percent Effect is 5.95%.

Consider `C[C@@H]1CN(C(=O)C2(Cn3cccn3)CC2)CC[C@@]1(O)C1CCOCC1`, for which the Percent Effect was 6.2%.

Regarding `NC(=O)CN1C[C@@H](c2ccccc2F)[C@@]2(CCCCC(=O)N2)C1`, the Percent Effect turned out to be 15.1%.

For the compound `CCc1nnc(C(C)N2CCC(NC(=O)C3CCCCC3)CC2)o1` (stereo not given), the Percent Effect was 2.87%.

On to `CCn1nc(C)c(NC(=O)CN(C)C(C)c2nccs2)c1C` (stereo not given), for which the Percent Effect was -6.11%.

Turning to `O=C(Cc1ccccc1Cl)Nc1cc(N2CCCC2)ncn1`, the Percent Effect is 0.395%.

Consider `Cn1nc(C(=O)NCCc2ccc(OC3CCCC3)cc2)ccc1=O`, for which the Percent Effect was -4.35%.

On to `CCN(Cc1ccoc1)C(=O)Nc1ccccc1CN1CCOCC1`, for which the Percent Effect is 4.22%.

On to `O=C(NCC1CCS(=O)(=O)C1)N(Cc1ccccn1)C1CC1` (stereo not given), for which the Percent Effect is -6.01%.

With `Cc1nc(NCc2cccnc2)cc(C2COCCN2)n1` (stereo not given), the Percent Effect is 3.04%.

As for `CN(C)S(=O)(=O)NC1CCCc2c1cnn2-c1ccc(C(C)(C)C)cc1` (stereo not given), the Percent Effect came to 88.7%.

As to `Cc1ncsc1C(=O)N1CCCC1c1c(C)nn(C)c1C` (stereo not given), the Percent Effect worked out at 1.43%.

As to `O=C(Nc1ccc(F)cc1F)NC1(CO)CCOCC1`, the Percent Effect is 4.61%.

`CCOc1cc(NC(=O)N2CCOC3(CCC3)C2)ccc1C`: the Percent Effect is -1.23%.

For `O=C(CCNCc1cccc2c1OCCCO2)NC1CCCC1`, the Percent Effect is -8.82%.

For `CC(C)N(C)C(=O)C1CCN(Cc2cnc3ccccn23)CC1`, the Percent Effect was -1.05%.

Regarding `CN1N=C(C(=O)NCCc2ccc(OC3CCCC3)cc2)CCC1=O`, the Percent Effect was -0.783%.

With `CN(Cc1ccccc1)S(=O)(=O)N1C[C@H](C2CC2)[C@@H](N)C1`, the Percent Effect is -0.41%.

With `CC(C)CCc1noc(C[S+]([O-])CC(=O)NCc2ccccc2)n1` (stereo not given), the Percent Effect is -1.86%.

As to `Fc1ccc(C2(CNCC(F)F)CCOC2)cc1` (stereo not given), the Percent Effect worked out at 3.05%.

As for `CN1CCCN(c2ccc(F)cc2CNC(=O)c2cccnc2)CC1`, the Percent Effect was determined as 38.2%.

With `CCCC1COCCN1Cc1ccc(C(=O)O)cc1` (stereo not given), the Percent Effect is -3.74%.

Consider `COCCOCC(=O)Nc1nc2c(OC)cc(F)cc2s1`, for which the Percent Effect was determined as 3.08%.

Consider `COc1ncc(NCc2ccc(C#N)cc2)cc1C(N)=O`, for which the Percent Effect was 2.92%.

Take `COc1cc(C(=O)O)cc(I)c1OCC(=O)NCCc1ccccc1`: the Percent Effect is 11.9%.

As for `COc1ccccc1NC(=O)CCNC(=O)c1ccoc1`, the Percent Effect is -6.87%.

Regarding `Cc1nnsc1CNC(=O)Nc1cccc(N2CCN(C)C2=O)c1`, the Percent Effect is -11%.

As for `CCc1c(C)nn2c(O)cc(C3CCN(C(=O)c4cnn(C)c4)C3)nc12` (stereo not given), the Percent Effect was 5.68%.

As for `COC1CCN(c2ccc(F)cc2CN(C)C(C)C(N)=O)CC1` (stereo not given), the Percent Effect came out at 8.56%.

The record behind these values is ChEMBL document CHEMBL3988442, “University of Dundee, Small-Polar-MMV Screening Library” (2021).
